Compound activity as filed in PubChem.
Rows were chosen to be rich in hits. Some 1.3% of all compounds tested hit in one or more screens of this group.
sEH activator – activators of human soluble epoxide hydrolase; purified human sEH enzymatic activity, activator screen; activation, % at 2 µM; 0.04% of 91,000 active; in the data active = activation above about 37%
sEH inhibitor – soluble epoxide hydrolase (human) inhibition. P34913. inhibition, % at 2 µM. 0.34% of 91,000 active. AID 707. recombinant human sEH enzymatic activity assay; in the data active = inhibition above about 80%
PLAP activator – activators of human placental alkaline phosphatase | P05187 | purified PLAP enzyme, luminescent substrate read-out; stronger effect = higher value | activation fold at 20 µM | 1.2% of 96,000 active | AID 696; in the data active = activation fold above about 2
BAP1 inh – inhibitors of human BAP1 deubiquitinase. Q92560. 0.48% of 72,000 active. recombinant BAP1, Ub-AMC hydrolysis fluorescence kinetic; stronger effect = lower value. calls only at 20 µM;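 active = activity remaining at or below 50% of control, provided the compound also passes the data quality filters; inactive = the rest, including low values that fail the filters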;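 note: 100% = DMSO wells rate and 0% = substrate alone blank rate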
* marks the source's active call; other numbers are inactive results; i = inactive; · = no result given; + = active, no number.

SMILES	sEH activator	sEH inhibitor	PLAP activator	BAP1 inh
CC(=O)C1=C(C)NC(SCC(=O)c2ccc(F)cc2)=C(C#N)C1c1ccco1 (stereo not given)	·	·	1.2	i
COc1ccc(-c2n[nH]c3c2C(c2ccc(OC)c(OC)c2)N(c2ccccc2)C3=O)cc1 (stereo not given)	-2	-1	2.4*	·
O=c1cc2c(nn1Cc1cccc(Cl)c1)-c1ccccc1CC2	-6	6	1.2	·
CCCCNc1nc2ccccc2[nH]1	15	-16	2.7*	·
COc1cc(C(c2c(C)[nH][nH]c2=O)c2c(C)[nH][nH]c2=O)ccc1OS(=O)(=O)c1ccc(C)cc1	-11	12	2.9*	·
O=C(c1ccccc1)c1ccc(Br)c([N+](=O)[O-])c1	·	·	·	i
O=c1cc2c(nn1Cc1ccc(Cl)cc1)-c1ccccc1CC2	-2	2	2*	·
CC(C)(C)c1ccccc1OCC(=O)Nc1ncn[nH]1	-5	6	2*	i
COc1ccc(CC(=O)Nc2ccc3c(c2)CCC3)cc1OC	-41	40	2.1*	·
COc1ccc(N/C=C/C(=O)c2ccc(C)cc2)c([N+](=O)[O-])c1	-4	5	·	·
Cc1ccc(-n2c(Cc3ccccc3)nnc2SCC(=O)NNC(=O)Cc2ccccc2)cc1	-11	13	2.8*	·
CCC(C)NC(=O)CN(c1ccc2c(c1)OCO2)S(=O)(=O)c1c(C)n[nH]c1C (stereo not given)	·	·	2.2*	i
CC(=O)NNc1nc2ccccc2s1	1	-3	2.1*	·
CC1CCCC(NC(=O)Nc2cccs2)C1C (stereo not given)	-81	80*	0.9	·
O=C(Nc1nnc(N=Cc2ccc([N+](=O)[O-])s2)s1)c1cccc(Cl)c1	·	·	·	i
Cc1ccc(-n2nc3c(c2NC(=O)c2ccc(Cl)cc2)CSC3)c(C)c1	·	·	·	i
COc1ccc(CNCCC2CCOC(C)(C)C2)cc1 (stereo not given)	·	·	·	i
CCOC(=O)Cn1nnnc1CN(Cc1cccs1)Cc1cc2cc(C)ccc2[nH]c1=O	-2	4	1	·
CC(C)(C)c1ccc(C(=O)Nc2ccc(-c3nc4ccccc4s3)c(O)c2)cc1	·	·	·	i
OC1(c2ccc(Cl)cc2)CSC(=S)N1Cc1ccco1 (stereo not given)	·	·	·	i
COc1ccc(NC(=O)CN(C2CCCCC2)S(C)(=O)=O)cc1OC	12	-12	1.1	i
COc1ccccc1NC(=S)NNC(=O)c1nn(C)cc1Cl	-8	8	1.9	·
O=C(NC(=S)NNC(=O)c1cccs1)c1ccco1	9	-7	2.2*	·
Cc1ccccc1C(=O)NNC(=O)Cc1cccc2ccccc12	-1	-1	2*	·
Cc1[nH]c2ccc(-c3nnc(SCC(=O)NCc4ccco4)n3Cc3ccccc3)cc2c1C	2	0	2.1*	·
SMILES	sEH activator	sEH inhibitor	PLAP activator	BAP1 inh
COc1ccc(-n2c(CNC(=O)c3cccc4ccccc34)n[nH]c2=S)cc1	·	·	·	i
CCCc1cc(Nc2cccc(OCC)c2)n2ncnc2n1	-9	10	2*	i
CCN(CC)c1ccc(C2C(C(=O)OC)=C(C)NC3=C2C(=O)CC(c2ccccc2)C3)cc1 (stereo not given)	·	·	·	i
Cn1c(C(=O)N2CCCC(C(=O)NCCCSC3CCCCC3)C2)cc2sccc21 (stereo not given)	-92	92*	1.5	i
CCOc1ccc2nc(NC(=O)C(CCSC)NS(=O)(=O)c3cccs3)sc2c1 (stereo not given)	4	-3	2.4*	i
Cc1oc(-c2ccccc2F)nc1CN1CCC(C(=O)NCCC2=CCCCC2)CC1	-89	89*	1.8	i
COc1cc(OC)cc(C(=O)Nc2cc3nn(-c4ccc(C)cc4)nc3cc2C)c1	·	·	·	i
CCOC(=O)CCCCC(=O)c1[nH]c(=O)[nH]c1CSc1nc(C)cc(=O)[nH]1	·	·	2.2*	i
O=C(Cn1nc(C(F)F)cc1C(F)F)NNC(=S)Nc1ccc(F)cc1	15	-12	2.4*	·
CNCc1ccccc1OCC(=O)Nc1ccccc1OC	2	-2	0.8	·
O=C(CN(C(=O)Cn1nnc(-c2cccs2)n1)c1ccc2c(c1)OCCO2)NCc1ccccc1	0	4	2.1*	·
Cc1cccc(NC(=O)c2c(NC(=O)c3cccnc3)sc3c2CCC3)c1	·	·	·	i
Cc1[nH]n(-c2ccccc2)c(=O)c1C=Nc1cnc2ccccc2c1	-2	3	2.1*	·
O=C(CN1C(=O)c2cccc([N+](=O)[O-])c2C1=O)Nc1ccc(Br)cc1	·	·	·	i
CN(C)CCCOC(=O)c1cc2ccccc2o1	2	-1	1	i
O=C1c2ccccc2-c2onc3c(Br)cc(O)c1c23	·	·	·	i
O=C(COc1ccc(Cl)cc1)NCc1n[nH]c(=S)n1-c1cccc(C(F)(F)F)c1	·	·	·	i
COc1ccc(C2=NC(C(F)(F)F)(C(F)(F)F)N=C(N3CCCCC3)O2)cc1	·	·	·	i
COc1cc(Cl)c(S(=O)(=O)NCc2ccccn2)cc1Cl	-8	8	2.3*	·
CCc1c(C)sc(NC(=O)c2cccs2)c1C(=O)OC(C)C	7	-8	1.2	i
CCc1cc(-c2[nH]ncc2-c2ccc3c(c2)OCO3)c(O)cc1O	·	·	2.5*	i
COc1ccc(CCNC(=O)CCCn2c(SCC#N)nc3ccccc3c2=O)cc1OC	-21	22	1	i
CCN(CC)CCNC(=O)C12CC3CC(CC(C3)C1)C2	12	-16	0.8	·
Nn1c(Cc2cccc3ccccc23)nnc1SCC(=O)NC1CCS(=O)(=O)C1 (stereo not given)	4	-5	2*	i
COc1cccc(OC)c1C(=O)NNC(=O)c1cccc(COc2ccc3c(c2)CCC3)c1	-16	17	2*	·
SMILES	sEH activator	sEH inhibitor	PLAP activator	BAP1 inh
CCOC(=O)c1c(-c2ccc(C)o2)csc1NC(=O)CN(C)CC(=O)Nc1ccc(C)cc1	-17	16	2.2*	·
Cc1cc(C)n(-c2nc(NCCC(C)C)c3c4c(sc3n2)COC(C)(C)C4)n1	15	-13	2.9*	·
CC1=C(C(=O)Nc2cccc(C)c2C)C(c2ccccc2Cl)NC(=O)N1 (stereo not given)	·	·	·	i
CCOC(=O)c1[nH]c(=O)[nH]c1COC(=O)c1cc2ccccc2o1	-8	8	2.2*	i
CCOC(=O)C1=C(c2ccccc2)NC(=S)NC1c1ccccc1Br (stereo not given)	·	·	·	i
COCc1nnc(NC(=O)c2ccc(S(=O)(=O)N3CCCCCC3)cc2)o1	·	·	1.4	i
COc1ccc2[nH]c(C(=O)O)c(NS(=O)(=O)c3ccc(Cl)s3)c2c1	6	-4	2.2*	i
COCc1cc(=O)[nH]c(/N=C(\N)Nc2cccc(C)c2)n1	-1	3	2.4*	·
Cc1ccc2nc(Nc3nc(CSc4nnnn4-c4ccccc4)cc(=O)[nH]3)nc(C)c2c1	-8	7	2.8*	·
Cc1cc(C)c(S(=O)(=O)Nc2c(C)[nH]c(=O)[nH]c2=O)c(C)c1	-3	4	0.9	·
COc1ccc(-c2c(-c3ccc(O)cc3O)n[nH]c2C)cc1OC	-28	26	·	·
Cc1ccc(C2C3=C(CC(C)(C)CC3=O)Nc3n[nH]c(C)c32)cc1 (stereo not given)	-7	7	2*	·
O=C(CSc1nnc(-c2cccc(S(=O)(=O)N3CCCCC3)c2)o1)NCCC1=CCCCC1	·	·	1.1	i
